# Measurements as given in article PMC10726135, “HNF4α isoforms regulate the circadian balance between carbohydrate and lipid metabolism in the liver”.
# In all, about 18,000 sequences were measured (“log2 normalized intensity”: median about 0.39, highest 2% from about 6.6 on). What follows is part of a selection rich in the highest values, with near analogues and random picks from the rest.
# Target: T1, HNF4alpha2 (COS-7 nuclear extract) (Homo sapiens, UniProt P41235 1-474)
# T1 sequence: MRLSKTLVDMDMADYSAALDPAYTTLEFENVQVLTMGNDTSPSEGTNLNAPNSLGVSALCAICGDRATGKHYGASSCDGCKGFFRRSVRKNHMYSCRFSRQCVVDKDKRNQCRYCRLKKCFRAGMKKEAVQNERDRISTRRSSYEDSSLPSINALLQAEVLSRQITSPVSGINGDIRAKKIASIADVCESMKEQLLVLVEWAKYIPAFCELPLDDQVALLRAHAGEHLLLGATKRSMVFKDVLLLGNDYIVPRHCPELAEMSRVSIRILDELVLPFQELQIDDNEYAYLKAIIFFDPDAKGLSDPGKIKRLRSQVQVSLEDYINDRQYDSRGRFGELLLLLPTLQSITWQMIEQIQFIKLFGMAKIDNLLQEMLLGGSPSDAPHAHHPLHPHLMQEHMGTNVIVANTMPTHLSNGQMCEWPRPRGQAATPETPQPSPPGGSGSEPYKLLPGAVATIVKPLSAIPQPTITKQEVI
# Test: protein-binding microarray; COS-7 nuclear extract on double-stranded Agilent 4x180k PBM; binding buffer, salt, pH and temperature not given in the material; high values mean tight binding
# Conditions: chain copies: 2; label: 3' end of strand 1 on the slide; dsDNA, one strand shown
# Method in brief: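 COS-7 cells were transiently transfected by CaPO4 with an expression vector for a human HNF4α isoform, and nuclear extracts were prepared from them. The extracts were applied to a custom Agilent SurePrint G3 4x180k array of double-stranded ~60-nt oligonucleotides, with ~44,000 test sequences spotted in quadruplicate. An Agilent G2565CA scanner imaged bound HNF4α at 2-µm resolution. Binding signal is the background-corrected, normalized gProcessedSignal from Agilent software.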
row,Sequence,binding signal [log2 normalized intensity]
1,TCAGATATCTGAATGTACCTTTGAAACCTAGCCTAGGGAGATTAGAGTATCGGTCGA,2.87
2,GCCAACAACTAGGGCAAAGGTTAGCTTGGAGCCTAGGGAGATTAGAGTATCGGTCGA,4.27
3,ACGTTCACGTCTCAAGCTTCAGGAGTCCACGCCTAGGGAGATTAGAGTATCGGTCGA,2.07
4,ACTGCCTGACCCCAAGTAATAGCCGTTTCTGCCTAGGGAGATTAGAGTATCGGTCGA,1.07
5,TGAGTCTGGTGTTTCCCTGTTTGCTTCTGCGCCTAGGGAGATTAGAGTATCGGTCGA,0.819
6,TGCGTGTTATCTATGGAACATGGACTTTGAGCCTAGGGAGATTAGAGTATCGGTCGA,8.74
7,TTGAAGTGACTAAATGAGAAGAAATGATGGGCCTAGGGAGATTAGAGTATCGGTCGA,1.69
8,CGGGTCAGCAGGGCACCGCCTCCACACCCCGCCTAGGGAGATTAGAGTATCGGTCGA,1.59
9,ACGACCTTTGGACTTGAATTATCCTTATGGGCCTAGGGAGATTAGAGTATCGGTCGA,6.27
10,ATGGACTTTGAAGGAGATTCCTGTGTCAGCGCCTAGGGAGATTAGAGTATCGGTCGA,0.984
11,CTGCCCTTCTGACCTCCCAGGGATACTGTGGCCTAGGGAGATTAGAGTATCGGTCGA,2.47
12,TGGAAGTCGCCGTGAGGTTATTTGCAGACTGCCTAGGGAGATTAGAGTATCGGTCGA,0.0984
13,TGCACAACGACCCTTGCTCTGTTTTCTGACGCCTAGGGAGATTAGAGTATCGGTCGA,1.89
14,ATCACTGAAGCGACCCCTCGAGGCAACCTTGCCTAGGGAGATTAGAGTATCGGTCGA,1.12
15,TCATGTTCAATATACAGTTGGTATTTAGTAGCCTAGGGAGATTAGAGTATCGGTCGA,1.83
16,AAAAGGATGCTAGGTTTGTGAGTCCAAAGGGCCTAGGGAGATTAGAGTATCGGTCGA,4.16
17,GGGCTGGAACACAAAGAAAGCCAAAGTTCAGCCTAGGGAGATTAGAGTATCGGTCGA,2.41
18,AAGTTCAAGTAGATAAAATCAAACAGATGTGCCTAGGGAGATTAGAGTATCGGTCGA,1.02
19,GTTCCGCGGTCCGCAGCGCTGGTGGCTGCAGCCTAGGGAGATTAGAGTATCGGTCGA,-0.919
20,GATTGACTCAGGCATTCTGACCTTTGTCTCGCCTAGGGAGATTAGAGTATCGGTCGA,7.05
21,CAATGCCCCAGAAAGCCAGCAGGGGCTGCTGCCTAGGGAGATTAGAGTATCGGTCGA,-0.844
22,TGAATATGTACATGGACTTTGAACCAAGATGCCTAGGGAGATTAGAGTATCGGTCGA,8.36

row,Sequence,binding signal [log2 normalized intensity]
1,CCTCCAGGCCCCAGCCACGCCCTCTAACCCGCCTAGGGAGATTAGAGTATCGGTCGA,2.92
2,GTGAGGCATCTGGACCATTGCTGACCTTGCGCCTAGGGAGATTAGAGTATCGGTCGA,3.01
3,AGCAAACACAAACTATGACCTTTGAAACTTGCCTAGGGAGATTAGAGTATCGGTCGA,7.13
4,ATGCTAAAGTCTACATTCTAGATGACCCCTGCCTAGGGAGATTAGAGTATCGGTCGA,5.66
5,GGAAGTCCAGCATTCTTTTCCCCATACCAGGCCTAGGGAGATTAGAGTATCGGTCGA,1.33
6,CACTCTGGTGCCCTCTGAGTGTTTGACCTTGCCTAGGGAGATTAGAGTATCGGTCGA,5.15
7,AGTGCTGCATGCAAAAAGGCTGACCTTTGAGCCTAGGGAGATTAGAGTATCGGTCGA,7.82
8,GTTATCTAATGGAGAGGATGGGGACAAAGGGCCTAGGGAGATTAGAGTATCGGTCGA,1.47
9,AGTTTGCCACGGTCAGCAATGTGGACTTTGGCCTAGGGAGATTAGAGTATCGGTCGA,6.18
10,TAGGCCACCTGTGTCAACATGGACTTTGTTGCCTAGGGAGATTAGAGTATCGGTCGA,5.86
11,CCCCGCCTTGGCCTCCCGGAGAGGCCCCGCGCCTAGGGAGATTAGAGTATCGGTCGA,2.49
12,TTAACAAGCATTTTGTTCCCATTGATCATTGCCTAGGGAGATTAGAGTATCGGTCGA,1.23
13,TTAAGATTTGACCCTTGGCCAGGTGCAGTGGCCTAGGGAGATTAGAGTATCGGTCGA,4.65
14,AATTCCAGTTTGGACTTTGATCCTGATGACGCCTAGGGAGATTAGAGTATCGGTCGA,9.15
15,TCCTCTCAAAGTCCACCCGGCCAGCAGATGGCCTAGGGAGATTAGAGTATCGGTCGA,2.46
16,TGACAACTGAATGTGACCTTTTGGACCACAGCCTAGGGAGATTAGAGTATCGGTCGA,6.82
17,TATCTTTGGAGAATGCCTTTTGTGTAGGAGGCCTAGGGAGATTAGAGTATCGGTCGA,1.64
18,AGTCCTGACCTTGGACTCTGCCCTTGGCCTGCCTAGGGAGATTAGAGTATCGGTCGA,5.81
19,CTTTATCTAGATAAGTTTATTTACTTATGTGCCTAGGGAGATTAGAGTATCGGTCGA,1.49
20,TTTGGAATTGTGTCACTCCCCAGGAATGTGGCCTAGGGAGATTAGAGTATCGGTCGA,1.89
21,TTCCTGCATTAACATCAACATGGACTTTGAGCCTAGGGAGATTAGAGTATCGGTCGA,8.62
22,TCTGCAAGGCAACTGACCTTTGGATCTGGGGCCTAGGGAGATTAGAGTATCGGTCGA,7.21

row,Sequence,binding signal [log2 normalized intensity]
1,GCTTCTCTTGGACCTCAATGTGCTCATCCAGCCTAGGGAGATTAGAGTATCGGTCGA,0.722
2,ACTCCTTTGCTTATCTGATAAGTCCATACCGCCTAGGGAGATTAGAGTATCGGTCGA,1.53
3,TTTGCTCCAGTTCCCAATAATTTCCTTATCGCCTAGGGAGATTAGAGTATCGGTCGA,-0.628
4,AGCCTTATTCTTTGATCTCTTATCACCCTGGCCTAGGGAGATTAGAGTATCGGTCGA,1.86
5,ACAGCACTGACCTTTGAGAGTCAACACTGAGCCTAGGGAGATTAGAGTATCGGTCGA,2.58
6,CTTACTTGGCCTGTTTGCTGAAGGCCATGCGCCTAGGGAGATTAGAGTATCGGTCGA,0.0452
7,GTGCTTGGACCTGCTCTGTTTTCTTTCGGTGCCTAGGGAGATTAGAGTATCGGTCGA,1.49
8,TTGATCCAGGATCCTTCTTGACCAGGCAAGGCCTAGGGAGATTAGAGTATCGGTCGA,-0.434
9,GGCGTGACCCCCACTGCCTGCCTGCCAACTGCCTAGGGAGATTAGAGTATCGGTCGA,2.89
10,TCCTCAGGGAATTTCTAGGTTTGATCTTTGGCCTAGGGAGATTAGAGTATCGGTCGA,2.95
11,GCCACATTCCCCGACTCCTGGGTGTGAGATGCCTAGGGAGATTAGAGTATCGGTCGA,0.517
12,ATTAGAGAACATGTACTTTGTACTGCTTATGCCTAGGGAGATTAGAGTATCGGTCGA,4.15
13,AAACTTATCTTGTGACCTTTGACTCATTATGCCTAGGGAGATTAGAGTATCGGTCGA,6.43
14,GTGGGAGAAAGCTTTGGACTTTGGGCTGTGGCCTAGGGAGATTAGAGTATCGGTCGA,5.72
15,AGAAATCCACACAGCACTGACCTTTGAGAGGCCTAGGGAGATTAGAGTATCGGTCGA,4.92
16,TCTTATGTCCCTCCTGACCTTTGGACTTGAGCCTAGGGAGATTAGAGTATCGGTCGA,10.3
17,CTCCTGGACTTTGGTCTCATGGGCCTAAACGCCTAGGGAGATTAGAGTATCGGTCGA,4.65
18,TCAGAGGAATGTCTGACCAACCTGTCCAAAGCCTAGGGAGATTAGAGTATCGGTCGA,0.136
19,TCTGATCCCAATTTATCTTTCCAGATTGTTGCCTAGGGAGATTAGAGTATCGGTCGA,0.501
20,GAGGAGTGGCCATGATGCCATCTGGTGAAGGCCTAGGGAGATTAGAGTATCGGTCGA,-0.987
21,TTATGCAGACCTTTGCCCTTTGTTTACATAGCCTAGGGAGATTAGAGTATCGGTCGA,5.27
22,TTAGCCCAGTGAGACCCATTTTGGACTTTGGCCTAGGGAGATTAGAGTATCGGTCGA,6.34

row,Sequence,binding signal [log2 normalized intensity]
1,ATTGACAAAGACCAGTGCTCTTTCTTCTCTGCCTAGGGAGATTAGAGTATCGGTCGA,-0.734
2,GTGCTGACCTCCTGTCTCATCCTGTGACCAGCCTAGGGAGATTAGAGTATCGGTCGA,1.42
3,GGAATGTCTGACCAACCTGTCCAAAGGTCAGCCTAGGGAGATTAGAGTATCGGTCGA,7.66
4,TAACTCAAAATCTGCTCTGTCCTGAGATGTGCCTAGGGAGATTAGAGTATCGGTCGA,1.06
5,TATCTTCTTTCAGTGTTGACCTTTGAACATGCCTAGGGAGATTAGAGTATCGGTCGA,8.83
6,CACCTTTTTTGGCCTTTACCCCTTGAGTTTGCCTAGGGAGATTAGAGTATCGGTCGA,3.93
7,AAACAATGACCTCTGCACCCTTCCCTGAGTGCCTAGGGAGATTAGAGTATCGGTCGA,3.51
8,AGCACACCTTTTTTTCATGCAAATTTCCGTGCCTAGGGAGATTAGAGTATCGGTCGA,0.118
9,TCCCCGTCACCCTCCCCGCCACCCCCCAGAGCCTAGGGAGATTAGAGTATCGGTCGA,7.45
10,TCCTCCCCTCCCCTCCCCCCACTCAAAATAGCCTAGGGAGATTAGAGTATCGGTCGA,6.79
11,TTGTTCAATAAGCAATACATTGAACTTTGAGCCTAGGGAGATTAGAGTATCGGTCGA,7.41
12,CCCTCCCTAAATCCAGAGGTATTTGGCCCAGCCTAGGGAGATTAGAGTATCGGTCGA,1.59
13,GTAGAGACCTGTCTTCCTGGTGACCTTTGTGCCTAGGGAGATTAGAGTATCGGTCGA,7.11
14,GGGGTCAAAGTCCCCTGAGCTTGAGTCCATGCCTAGGGAGATTAGAGTATCGGTCGA,5.36
15,TGGCCTGGGAACTTAGCGATTTGGAACCCAGCCTAGGGAGATTAGAGTATCGGTCGA,0.829
16,TTTTCTTGGACTTTGGTCATCCTTTACTTTGCCTAGGGAGATTAGAGTATCGGTCGA,6.04
17,CCTTTCATGTACTGTTCAGTTCCTATTTCAGCCTAGGGAGATTAGAGTATCGGTCGA,1.72
18,ATACCCATTCACATGACCTTTGTCCGTTCCGCCTAGGGAGATTAGAGTATCGGTCGA,7.01
19,GGCGGCTAGTGTACAGGTGACCTTTGGAATGCCTAGGGAGATTAGAGTATCGGTCGA,8.95
